# EPAC2 agonist: activates human EPAC2 exchange factor. Q8WZA2. EPAC2 activation, biochemical qHTS; response scale: 100% = 6.5 mM cAMP response. Potency, µM (series often up to 154 µM), for the others: top-dose activation, hits mostly activators. 0.079% of 360,000 active. AID 720711; note: potency is the fitted concentration of half-maximal effect; nearly all actives have a fitted effect of over 50% in size
#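 Guanine nucleotide exchange by EPAC2 is measured as reduced fluorescence of BODIPY-GDP once it is released from 250 nM Rap1B. Plates are read kinetically for 30 min at room temperature; results are scaled to 6.5 mM cAMP.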
# EPAC1 antag: EPAC1 (human) antagonism | O95398 | EPAC1 GEF assay, Rap1b-BODIPY-GDP exchange fluorescence | Potency, µM (top dose mostly 115 µM), for the others: top-dose activity change, negative = inhibition, actives largely listed as inhibitors | 0.14% of 360,000 active | AID 720709;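 note: potency is the fitted concentration of half-maximal effect; plate controls were vehicle for no effect and positive control for full effect; nearly all actives have a fitted effect of over 50% in size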
# Target sequence (O95398 whole entry, looked up): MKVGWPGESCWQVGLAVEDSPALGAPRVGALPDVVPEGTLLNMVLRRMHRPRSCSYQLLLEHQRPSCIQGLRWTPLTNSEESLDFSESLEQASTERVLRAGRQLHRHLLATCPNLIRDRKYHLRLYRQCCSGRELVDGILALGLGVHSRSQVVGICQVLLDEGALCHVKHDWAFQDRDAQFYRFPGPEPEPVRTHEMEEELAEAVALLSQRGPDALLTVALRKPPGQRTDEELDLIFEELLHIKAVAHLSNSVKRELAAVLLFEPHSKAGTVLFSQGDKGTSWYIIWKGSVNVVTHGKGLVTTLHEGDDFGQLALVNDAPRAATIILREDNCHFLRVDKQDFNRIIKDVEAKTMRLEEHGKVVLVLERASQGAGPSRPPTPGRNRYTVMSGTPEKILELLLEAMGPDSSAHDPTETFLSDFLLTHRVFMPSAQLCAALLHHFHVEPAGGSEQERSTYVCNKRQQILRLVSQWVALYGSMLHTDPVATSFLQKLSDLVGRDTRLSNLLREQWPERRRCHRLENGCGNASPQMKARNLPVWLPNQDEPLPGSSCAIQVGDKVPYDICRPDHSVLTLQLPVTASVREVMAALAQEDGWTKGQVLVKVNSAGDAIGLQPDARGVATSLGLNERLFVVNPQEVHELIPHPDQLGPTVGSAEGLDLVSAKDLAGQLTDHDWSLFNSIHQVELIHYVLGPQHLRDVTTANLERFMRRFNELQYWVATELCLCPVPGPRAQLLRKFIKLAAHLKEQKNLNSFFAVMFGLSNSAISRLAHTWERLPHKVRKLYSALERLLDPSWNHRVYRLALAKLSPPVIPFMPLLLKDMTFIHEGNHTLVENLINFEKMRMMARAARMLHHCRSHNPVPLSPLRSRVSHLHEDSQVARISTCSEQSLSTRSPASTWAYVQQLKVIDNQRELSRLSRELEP
# EPAC2 antag: EPAC2 (human) antagonism; EPAC2 GEF exchange of Rap1B-BODIPY-GDP, fluorescence; Potency, µM (titrated, usually from 114 µM), inactives show top-dose activity, negative = inhibition, hits mostly inhibitors; 0.18% of 360,000 active; note: potency is the fitted concentration of half-maximal effect; % is set by controls: 0 for no effect and ±100 for the full control effect; nearly all actives have a fitted effect of over 45% in size
# EPAC1 agonist: activates human EPAC1 exchange factor; AID 720707; 0.073% of 360,000 active; Potency, µM (highest dose often 154 µM), for the others: at the highest dose activation, most hits filed as activators; O95398; EPAC1 agonist qHTS, biochemical assay; response scale: 100% = response to 6.5 mM cAMP; note: potency is the fitted concentration of half-maximal effect; nearly all actives have a fitted effect of over 60% in size
#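 Nucleotide exchange assay: 100 nM EPAC1 with 250 nM Rap1B loaded with BODIPY-GDP and 50 uM GDP, room temperature. Fluorescence (480/540 nm) read every 5 min for 30 min; signal change normalized to 6.5 mM cAMP as full agonist.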
# IL-2 act: activates IL-2 in a cell-based reporter assay; 0.065% of 360,000 active; activation, % (series mostly up to about 46 µM); IL-2 activation reporter assay, cell-based qHTS; stimulated with anti-CD3/CD4/CD28 beads; in transgenic mouse T cells; in the data active = activation above about 50%; inconclusive = mostly about 30% to 49%; note: 0% is about no effect
#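 Unstimulated transgenic mouse T cells, 750 per well, received compound and, after 60 minutes, anti-CD3/anti-CD4 bead plus anti-CD28 stimulation. EGFP and DsRed were quantified after 18 hours.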
# PKM2 act: increases activity of human pyruvate kinase M2 | Potency, µM (titrated, usually from 57.5 µM), inactives show at the highest dose activation, most hits filed as activators | purified PKM2, Kinase-Glo ATP luminescence, activation; response scale: 0% is enzyme alone, no compound | 0.34% of 260,000 active; note: potency is the fitted concentration of half-maximal effect; % is set by controls: 0 for no effect and ±100 for the full control effect; nearly all actives have a fitted effect of over 55% in size
#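 Kinase-Glo luminescence reports ATP generated from ADP (0.1 mM) and PEP (0.5 mM) by purified hPK-M2 after 1 h at room temperature, pH 7.2 imidazole buffer; intermediate enzyme activity allows detecting inhibitors and activators.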
# An asterisk follows results filed as active; ? = inconclusive; nt = no result shown; [ ] = remark or other dose. An excerpt weighted towards active compounds, which were near 0.64% of everything screened. Unless noted, calls come from the whole dose curve; as a rule, active = well fitted curve in the direction sought with a large enough effect; inconclusive = small, poorly fitted or top-dose-only effect, or another doubt; inactive = no such curve, though single readings can be large; an effect the other way counts as inactive or inconclusive.
SMILES,EPAC2 agonist,EPAC1 antag,EPAC2 antag,EPAC1 agonist,IL-2 act,PKM2 act
CCCCNS(=O)(=O)c1ccc2nc(SCC(=O)Nc3ccccc3)[nH]c2c1,-1%,?,-25%,-7%,0,3%
O=C1c2cccc3c(O)ccc(c23)C(=O)N1Cc1ccccc1,89µM*,227%,277%,100µM*,1,6%
CCc1nnc(NS(=O)(=O)c2ccc(NC(=O)c3ccc([N+](=O)[O-])s3)cc2)s1,2%,-16%,0%,-10%,-2,nt
Cc1ccc(NC2CNC(=O)NC2=O)cc1C (configuration not stated),2%,8%,25%,-9%,0,nt
CCn1c2ccccc2c2cc(NC(=O)c3ccc(=O)oc3)ccc21,100µM*,12%,25%,19%,5,-1%
N#CC(C(=O)NCc1ccco1)c1nc2ccccc2nc1N1CCOCC1 (configuration not stated),16%,79µM*,?,-33%,0,7%
Nc1ccc(S(=O)(=O)Nc2nccs2)cc1N=Nc1ccccc1[N+](=O)[O-],-1%,?,10µM*,12%,0,nt
CC(=O)Nc1sc(N/N=C\c2ccc(O)cc2)nc1-c1cccs1,14%,-4%,-9%,5%,0,22µM*
CC#CCN1c2ccccc2[C@]23C[C@@H](C(=O)OC)N(S(=O)(=O)CCCC)C2=NC(C(=O)OC)=C(C(=O)OC)[C@H]13,nt,nt,nt,nt,nt,-3%[11.5 µM]
O=S(c1cc(Cl)cc(Cl)c1O)c1cc(Cl)cc(Cl)c1O,-7%,40µM*,38µM*,-5%,-1,nt
N#C/C(=C\c1ccc(N2CCOCC2)o1)C(=O)NCCc1ccccc1,14%,-6%,-10%,19%,14,-5%
CCc1nc2c(OCc3ccc(C#N)cc3)cccn2c1N(C)C(=O)c1ccc(C)cc1,6%,21%,?,8%,1,nt
Cc1ccc(N(CC(=O)NCc2ccc(F)cc2)C(=O)c2csnn2)cc1C,3%,-19%,-11%,8%,1,nt
COc1cc(CCc2ccccc2)c(C(=O)O)c(O)c1CC=C(C)C,-20%,?,35µM*,-17%,1,nt
COc1cc(CN2C[C@@H](CO)O[C@@H](n3cnc4c(N5CCN(c6ccccc6)CC5)ncnc43)C2)cc(OC)c1OC,12%,-8%,4%,6%,0,nt
COC(=O)c1cc2n(n1)CCN(Cc1cccc(OC)c1)C2=O,6%,16%,-8%,11%,3,20µM*
O=C(OCc1ccc2c(c1)OCO2)c1ccc(S(=O)(=O)N2CCCC2)cc1,3%,-24%,-15%,9%,0,8.9µM*
Cc1c(Cc2ccccc2)c(=O)n2c([nH]c3ccccc32)c1C#N,3%,9%,1%,13%,-2,3%
O=C(COC(=O)c1ccc(NS(=O)(=O)c2cccs2)cc1O)NCc1ccccc1,-11%,-11%,5%,-3%,-1,22µM*
Cc1nc2ccc(Cl)cn2c1[N+](=O)[O-],-7%,13%,0%,6%,1,nt
O=C(N/C(=C/c1ccc(Cl)cc1)C(=O)N1CCCC1)c1ccccc1,-1%,-1%,-2%,5%,2,-3%
NNC(=O)c1csc(-c2ccc(C(F)(F)F)cc2Cl)n1,-8%,-4%,-13%,7%,0,3%
Cn1c(=O)c2ccccc2n(Cc2ccccc2F)c1=O,8%,4%,3%,-1%,-3,-8%
CN1CCC/C1=C/C=C1\SC(=S)NC1=O,112µM*,111%,28%,63µM*,0,-4%
COc1cccc(-c2ccc(C#N)c(OC(=O)c3ccc(Cl)cc3)n2)c1,6.3µM*,11%,10%,4%,0,-6%
SMILES,EPAC2 agonist,EPAC1 antag,EPAC2 antag,EPAC1 agonist,IL-2 act,PKM2 act
CC(OC(=O)/C(C#N)=C/c1ccc(N(C)C)cc1)C(=O)N(C)c1ccccc1 (configuration not stated),63µM*,17%,56%,56µM*,0,nt
C[C@@H]1CC=C[C@@H]2[C@H]1C(=O)N(Cc1ccccc1)[C@H]2c1ccccc1Br,8%,-25%,25µM*,-16%,0,nt
Cn1c(Cc2cccs2)nnc1SCc1nc2ccccc2[nH]1,10µM*,4%,14%,-5%,0,-6%
COc1ccccc1N1C(=O)C2C(C(=O)c3ccccc3)=NN(c3ccc(Br)cc3)C2C1=O (configuration not stated),-2%,35µM*,50µM*,-38%,3,-1%
CC1(C(=O)NS(=O)(=O)c2cccc(F)c2)CCN1C(=O)CCC1CCCC1 (configuration not stated),5%,-8%,25%,6%,0,nt
COc1ccccc1-c1ccc(/C=C2/C=C(C)OC2=O)o1,6%,-15%,9%,0%,1,13µM*
C#CC(c1ccccc1)(c1ccccc1)n1ccnc1,6%,23%,?,10%,-3,nt
CC1(C)c2ccccc2N(CC(N)=O)C12C=Cc1ccccc1O2 (configuration not stated),-1%,-18%,18µM*,-8%,0,5%
Nc1ccc(C(=O)Nc2ccc(NC(=O)c3ccco3)c(O)c2)cc1,-1%,-20%,14%,2%,0,-9%
COc1cccc2cc(/C(=N/O)c3ccccc3)oc12,23%,-19%,50µM*,6%,1,-10%
O=C(NCc1cc(C(F)(F)F)ccc1Cl)c1cccc2c1C(=O)c1ccc(N3CCC(N4CCCCC4)CC3)cc1S2(=O)=O,89µM*,?,?,-12%,9,nt
C[C@H]1CN([C@@H](C)CO)C(=O)CCCn2cc(nn2)CO[C@@H]1CN(C)C(=O)c1ccncc1,3%,21%,5%,-5%,-3,nt
CCc1cccc(CC)c1NC(=O)COC(=O)C1(C)CC1(Cl)Cl (configuration not stated),5%,-9%,0%,0%,1,15%
O=C(NCc1nnc2c(C(F)(F)F)cc(Cl)cn12)c1ccco1,6%,6%,2%,8%,-3,14µM*
COc1cc(NC(=O)N2CCc3nc(NCc4cccc(Oc5ccccc5)c4)ncc3C2)cc(OC)c1OC,11%,-4%,-15%,-2%,-1,nt
CCOC(=O)N(C)c1c(CC)nc2c(OCc3ccc(C(F)(F)F)cc3)cccn12,-4%,?,35µM*,-14%,-1,nt
C/C(=N\NC(=O)c1cc2ccccc2cc1O)c1ccccn1,10%,?,14%,-22%,-3,nt

# Screens (PubChem)
